Compound activity as filed in PubChem.
PNC inhibitor: High Content Assay for Compounds that inhibit the Assembly of the Perinucleolar Compartment; PC3M PTB-GFP, PNC prevalence imaging, 16 h; stronger effect = lower value; activity change (PNC), negative = inhibition, % at 10 µM; hit rate 3.1% among 140,000;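 active = readout at or below -70, meaning at least 70% loss of cells showing the perinucleolar compartment, a nuclear body marking cancer cells; inconclusive = readout between -30 and a set limit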
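Read-out is percentage of cells bearing a perinucleolar compartment, from automated 20x imaging of fixed, Hoechst-stained PC3M PTB-GFP cells. Cells were seeded 4 h, then exposed 16 h to compound (23 nl of library stock) in duplicate plates.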
IMPase cell inh: qHTS Assay for Identifying the Cell-Membrane Permeable IMPase Inhibitors; Inositol monophosphatase 1 (Rattus norvegicus), P97697; 120,000 tested, under 10 active; AID 901, 2007; inhibition (IP1 accumulation), % at 46.1 µM; CHO-M1 cells, IP1 accumulation, HTRF TR-FRET ratio; active = well fitted curve in the direction sought with a large enough effect in the signal ratio, not every such curve was filed as active; inconclusive = small, poorly fitted or top-dose-only effect, or a change in a side signal; inactive = no such curve, though single readings can be large or run the other way; the % refers to the signal ratio;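 also: cells stimulated with carbachol in lithium chloride buffer; higher means more IMPase inhibition seen as more IP1 and lower FRET ratio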
Target sequence (P97697 whole entry, looked up): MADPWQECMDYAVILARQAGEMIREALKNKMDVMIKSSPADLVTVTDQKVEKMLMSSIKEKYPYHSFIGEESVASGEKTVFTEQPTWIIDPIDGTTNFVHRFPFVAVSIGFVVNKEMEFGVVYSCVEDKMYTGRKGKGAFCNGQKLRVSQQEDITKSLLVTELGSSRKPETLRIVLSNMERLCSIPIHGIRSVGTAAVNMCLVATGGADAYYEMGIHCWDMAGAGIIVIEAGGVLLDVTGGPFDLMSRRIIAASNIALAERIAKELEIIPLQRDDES
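The IP-One HTRF competitive assay in carbachol-stimulated CHO-M1 cells quantifies cellular IP1. Compounds spanned up to 46 uM final, and activity is expressed as AC50 from concentration-response fits of the ratio and donor data.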
Lamin A splicing: qHTS Assay for Modulators of Lamin A Splicing | HeLa LMNA splicing GFP/RFP minigene ratio, 48 h | AID 1487, 2009 | Potency, µM (titrated, usually from 46.1 µM), most hits filed as inhibitors | hit rate 0.01% among 200,000; active = well fitted inhibition curve with a large enough effect in the signal ratio, with a control signal flat, not every such curve was filed as active; inconclusive = small, poorly fitted or top-dose-only effect, or effect the other way, or a change in a side signal; the % refers to the signal ratio
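S3 HeLa stable clones carrying a lamin A-EGFP splicing minigene plus DsRed2 were seeded at 600 cells/well in Opti-MEM with 2% FBS, pin-dosed and incubated 48 h at 37°C. Acumen cytometry (488 nm) gave the GFP/RFP total-intensity ratio.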
ALDH1A1 block: qHTS Assay for Inhibitors of Aldehyde Dehydrogenase 1 (ALDH1A1); Purified ALDH1A1, NADH fluorescence, propionaldehyde substrate; hit rate 7.3% among 220,000; AID 1030, 2008; Potency, µM (series often up to 75.3 µM), actives largely listed as inhibitors; Aldehyde dehydrogenase 1A1 (Homo sapiens), P00352
KinaseGlo FLuc: Counterscreen for Luciferase (Kinase-Glo TM) Inhibition; Luciferin 4-monooxygenase (Photuris pensylvanica), Q27757; Kinase-Glo luciferase, ATP luminescence, 8 min; Potency, µM (series often up to 38.3 µM), usual class: inhibitors; hit rate 0.28% among 200,000; active = well fitted inhibition curve with a large enough effect; inconclusive = small, poorly fitted or top-dose-only effect; also: nearly all actives have a fitted effect of over 60% in size
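Luminescence was the read-out, taken after 8-minute incubation at ambient temperature. Luciferase turned over luciferin with 10 uM ATP in imidazole pH 7.2 buffer containing KCl, MgCl2, Tween 20 and BSA.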
HPGD inh: qHTS Assay for Inhibitors of HPGD (15-Hydroxyprostaglandin Dehydrogenase). 15-hydroxyprostaglandin dehydrogenase [NAD(+)] (Homo sapiens), P15428. purified HPGD, NADH fluorescence kinetic, PGE2 substrate. Potency, µM, actives largely listed as inhibitors. hit rate 4.3% among 150,000
Target sequence (P15428 whole entry, looked up): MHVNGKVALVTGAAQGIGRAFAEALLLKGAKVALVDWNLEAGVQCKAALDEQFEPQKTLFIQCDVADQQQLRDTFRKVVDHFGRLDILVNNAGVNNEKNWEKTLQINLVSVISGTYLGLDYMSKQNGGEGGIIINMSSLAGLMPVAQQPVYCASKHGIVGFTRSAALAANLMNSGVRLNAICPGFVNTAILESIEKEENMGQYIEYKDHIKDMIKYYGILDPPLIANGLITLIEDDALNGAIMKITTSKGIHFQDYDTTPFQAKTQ
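NADH formation kinetics: reaction with 30 uM PGE2 and 1 mM NAD+ (final), 20 nM enzyme, Tris-HCl pH 8 with Tween 20, after 15 min compound preincubation at room temperature. Fluorescence change, last versus first of five reads.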
A number is an active result; – = inactive; ? = inconclusive; · = no result given; [ ] = another dose, or the depositor's remark. The list is not random: actives were taken first. Their share in the collection is about 10%. Unless noted, calls follow the shape of the dose curve; as a rule, active = well fitted inhibition curve with a large enough effect (not every such curve was filed as active); inconclusive = small, poorly fitted or top-dose-only effect, or another doubt; inactive = no such curve, though single readings can be large or run the other way.

SMILES	PNC inhibitor	IMPase cell inh	Lamin A splicing	ALDH1A1 block	KinaseGlo FLuc	HPGD inh
CCn1c(C)nc2cc(C(=O)n3cc(C(=O)c4cc(F)ccc4O)cn3)ccc21	–	–	–	1.4µM	–	?
Cc1cc(C)cc(NC(=O)COc2cccc3c(=O)n(C)ccc23)c1	·	·	–	·	·	·
Cc1ccccc1Nc1nc(N)nc(CSc2nnnn2-c2ccccc2)n1	–	–	–	13µM	–	–
Cc1ccc(Nc2nc(CSc3nnnn3-c3ccccc3)cs2)cc1	–	–	?	8.9µM	–	–
Cc1cc([N+](=O)[O-])c2[nH]c(C(=O)N/N=C/c3ccccc3C(=O)O)c(-c3ccccc3)c2c1	–	–	?	1.4µM	–	?
COc1ccc(C(=O)c2sc3nc(-c4ccccc4)ccc3c2N)cc1	–	·	–	?	–	–
CC(=O)c1ccc(S(=O)(=O)Nc2cccc(-c3ccc(N4CCCCCC4)nn3)c2)cc1	·	·	–	·	·	·
CC1=CN2C(=N)/C(=C/c3ccc([N+](=O)[O-])o3)C(=O)N=C2S1	?	–	?	3.5µM	–	–
CC(=O)Oc1ccc(/C=C/C(=O)CC2OC(Oc3cc(OC(C)=O)c4c(c3)O[C@@H](c3ccc(OC(C)=O)cc3)CC4=O)C(OC(C)=O)C(OC(C)=O)C2OC(C)=O)cc1 (some centres undefined)	·	–	·	–	–	–
Cc1c(NC(=O)c2ccc(-c3cccc([N+](=O)[O-])c3)o2)cccc1-c1nc2cc(Cl)ccc2o1	·	–	·	·	·	·
CCC(=O)N1c2ccccc2CC1C(=O)NCCCN1CCN(c2ccccc2)CC1 (centres undefined)	·	·	–	·	·	·
Cc1nnc2n1NC(c1ccc(Cl)cc1)C(C(=O)N1CCC(C)CC1)S2 (centres undefined)	-111.6	–	–	–	–	–
O=C(c1ccc(F)cc1)N1CCCCC(Sc2nnc3ccccn23)C1=O (centres undefined)	–	–	–	–	–	–
Cc1nc2cnc(N3CCN(C)CC3)nc2n(-c2ccccc2)c1=O	·	·	–	?	·	·
Oc1ccc(Cl)cc1C1=Nc2ccccc2N=C(c2cccc(Br)c2)C1	·	–	·	·	·	·
CCCC1=NN(c2ccc([N+](=O)[O-])cc2)C(=O)/C1=C/N(C)C	?	·	?	?	–	–
CC(C)Cc1csc(NC(=O)c2ccc(Cl)cc2)c1C(=O)O	–	–	?	–	–	17.8µM
CC(C)=CCc1c2c(c3occ(-c4ccc(O)c(O)c4)c(=O)c3c1O)C=CC(C)(C)O2	·	·	·	–[13.5 µM]	–[7.66 µM]	–
O=C(Cc1ccc(Cl)cc1Cl)Nc1cccc(S(=O)(=O)Nc2ccccc2F)c1	–	·	?	3.5µM	–	3.5µM
C/C(=N\NC(=O)c1ccc(NS(=O)(=O)c2cccs2)cc1)c1ccc(Cl)cc1	-89	·	–	–	–	–
C=CC1=C2C=C(C3CC3)N(CCCCO)C=C2C(=O)C(C)(OC(=O)c2ccco2)C1=O (centres undefined)	·	·	–[9.22 µM]	–[13.5 µM]	–[7.66 µM]	–
O=C(CCS(=O)(=O)Cc1ccccc1)N1CCN(c2ccc([N+](=O)[O-])cc2)CC1	·	·	–	25.1µM	–	·
Cc1ccc(-c2nnc3n2N=C(c2ccccc2)CS3)cc1	–	–	?	?	–	–
C#CCNC(=O)C1=C[C@H](c2ccc3c(c2)OCO3)C[C@H](OCc2ccc(CO)cc2)O1	·	·	·	28µM	·	·
CCOC(=O)CSC1=C(C#N)C(c2ccc3c(c2)OCO3)CC(=O)N1 (centres undefined)	–	–	?	–	–	–
SMILES	PNC inhibitor	IMPase cell inh	Lamin A splicing	ALDH1A1 block	KinaseGlo FLuc	HPGD inh
O=C1C(NS(=O)(=O)c2ccc(Cl)cc2)=C(N2CCCCC2)C(=O)c2ccccc21	?	–	–	8.9µM	–	–
Clc1cccc(-c2cc3nc4c(c(N5CCN(c6cnccn6)CC5)n3n2)CCCC4)c1	-100.0	–	–	?	–	?
Cc1ccc(S(=O)(=O)N2CCC(=O)N(C(COCc3ccccc3)C(C)C)CC2)cc1 (centres undefined)	–	·	–	?	–	–
COc1ccc(S(=O)(=O)NCC2CCCN(C(=O)CNC(C)=O)C2)cc1 (centres undefined)	·	·	–	?	–	·
O=C(c1ccco1)N1CCC2(CCN(Cc3ccccc3)CC2)CC1	·	·	·	17.8µM	–	–
CC(C)[C@@H](OCc1ccccc1)[C@H](C)/C=N\OC[C@@H](O)[C@@H]1O[C@@H]2OC(C)(C)O[C@@H]2[C@H]1O	·	·	·	–[13.5 µM]	·	·
Nc1nc2c(c(=O)[nH]1)C(c1cccc3ccccc13)C1=C(N2)c2ccccc2C1=O (centres undefined)	·	·	·	3.2µM	–	·
Cc1cc(N2CCCCC2)n2nc(C)c(-c3ccccc3)c2n1	-82	–	?	–	·	·
CC/C=C\C/C=C\C/C=C\C/C=C\C/C=C\C/C=C\CCC(=O)O[C@H](COCCCCCCCCCCCCCCCC)COP(=O)([O-])OCC[N+](C)(C)C	·	·	·	–	–	–
c1ccc(-n2ncc3c(N4CCCCC4)ncnc32)cc1	–	–	–	?	–	17.8µM
Cc1cc(C(=O)NC(CC(C)C)C(=O)O)cc(C)c1[N+](=O)[O-] (centres undefined)	–	·	–	7.08µM	–	–
CC(C)c1ccc(S(=O)(=O)N2CCN(Cc3cccc(F)c3)CC2)cc1	·	·	–	·	·	·
CCOC(=O)c1sc2nc3c(cc2c1N)C(=O)CC(C)(C)C3	–	·	–	0.5µM	–	–
CCC(=O)N1CCc2cc(S(=O)(=O)NCCC(=O)N3CCc4ccccc4C3)ccc21	–	–	?	18µM	–	–
O=C1c2ccccc2-c2cc([N+](=O)[O-])c([N+](=O)[O-])cc21	·	·	·	?	–[7.66 µM]	–
CC1=NN(CCC#N)C(=O)/C1=C/c1ccc(N(C)C)cc1	·	·	–	7.9µM	–	·
CCOc1ccccc1C(=O)N(Cc1cccs1)c1ccc(Cl)cc1	·	·	–	·	·	·
CCCCOC(=O)c1ccc(Nc2ncnc3[nH]ncc23)cc1	·	·	–	·	·	·
COc1cc2c(cc1OC)[C@H](C)N(CC1C(=O)O[C@@H]3C[C@@]4(C)CCC[C@H](C)[C@@]45OC5[C@H]13)CC2 (some centres undefined)	·	·	·	–	–	–
CCOC(=O)c1c(C)oc2nc(C)nc(NCCCN3CCN(c4ccc(F)cc4)CC3)c12	·	·	–	·	·	·
CC1CCN(C(=S)c2cn(Cc3ccccc3F)c3ccccc23)CC1	–	–	?	14µM	–	–
Cc1cccc(NCCNc2cccc(C)c2)c1	–	–	–	–	–	–
COc1ccc(C(=O)Nn2c(SCC(=O)N3CCC(C)CC3)nc3ccccc3c2=O)cc1	–	–	–	?	13µM	?
CCOC(=O)c1ccc(NC(=O)CC2C(=O)OCCN2CC)cc1 (centres undefined)	·	·	–	1.4µM	–	·
COc1cc(/C=C(\C#N)C(=O)c2c(C)[nH]c3ccccc23)cc(OC)c1OC	–	–	–	8.9µM	·	·
Cc1nnc2n1NC(c1ccc(Cl)cc1)C(C(=O)N(C)C1CCCCC1)S2 (centres undefined)	–	–	–	–	–	–
CCc1ccc(C(C)NC(=O)/C(C#N)=C\c2cn[nH]c2-c2ccccc2)cc1 (centres undefined)	–	–	?	?	–	–
Cc1ccc(CCNC(=O)C2CCN(S(=O)(=O)c3ccc4c(ccn4C)c3)CC2)cc1	·	·	–	·	·	·
Cc1ccc(CN(c2ccc(C(=O)N3CCCC3)cc2)S(C)(=O)=O)cc1	-83	–	–	–	–	–
CCOC(=O)CSc1nc2ccccc2c(=O)[nH]1	–	–	–	–	–	–
